Read-out in assay [1]: E-selectin (Homo sapiens) (UniProt P16581)
Description: BSK_3C_Eselectin: BioMAP Diversity Plus: 3C Assay for Eselectin Biomarker Activity (AID 2283015).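 For outcome: cell surface E-selectin protein quantified by ELISA 24 h after dosing.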 The note with it: primary human endothelial cells (HUVEC); actives raise or lower the signal. In short, it runs like this:
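Primary human umbilical vein endothelial cells (3C system) were dosed with chemical and cell-surface E-selectin measured by ELISA 24 h later. Bidirectional curve fitting used DMSO as negative control and baseline.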

Read-out in assay [2]: Interleukin-1 alpha (IL1a), IL1A (gene 3552)
Description: BSK_BE3C_IL1a: BioMAP Diversity Plus: BE3C Assay for Interleukin-1 alpha (IL1a) Biomarker Activity (AID 2283016). The settings on record: primary human bronchial epithelial cells; actives raise or lower the signal. In short, it runs like this:
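Human primary bronchial epithelial cells (BE3C system) were dosed with compound and IL-1a measured by ELISA 24 h later. Activity was fitted bidirectionally against DMSO baseline; cytotoxicity was tracked in parallel cultures by SRB total-protein staining.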

Read-out in assay [3]: Human Leukocyte Antigen - DR isotype (HLADR), HLA-DRA (gene 3122)
Description: BSK_3C_HLADR: BioMAP Diversity Plus: 3C Assay for Human Leukocyte Antigen - DR isotype (HLADR) Biomarker Activity (AID 2283019).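 For outcome: ELISA of cell-surface HLA-DR on HUVEC 24 h after dosing.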 The settings on record: primary human endothelial cells (HUVEC); actives raise or lower the signal. Summed up:
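Primary human umbilical vein endothelial cells (3C system) were dosed with compound and cell-surface HLA-DR was quantified by ELISA at 24 h. Activity was fitted bidirectionally against DMSO as negative control and baseline.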

Read-out in assay [4]: Monokine induced gamma interferon (MIG), CXCL9 (gene 4283)
Kind of assay: BSK_3C_MIG: BioMAP Diversity Plus: 3C Assay for Monokine induced gamma interferon (MIG) Biomarker Activity (AID 2283021).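 For AC50: MIG protein level measured by immunoassay in the treated endothelial cultures.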 The note with it: primary human endothelial cells (HUVEC); actives raise or lower the signal. Summed up:
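Primary human umbilical vein endothelial cells in the 3C system were exposed to chemical for 24 h, after which MIG was quantified by ELISA. Activity was fitted bidirectionally against DMSO as negative control and baseline.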

Assay [5] in a line: BSK_3C_SRB: Viability Assessment in the BioMAP Diversity Plus: 3C Assay (AID 2283023).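 Note: fitted both ways against DMSO so a hit may be signal rise or drop.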 The settings on record: primary human endothelial cells (HUVEC). In short, it runs like this: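 Primary human umbilical vein endothelial cells in the 3C system were read 24 h after compound dosing. Total protein was stained with 0.1% sulforhodamine B after 10% TCA fixation and read at 560 nm, with bidirectional fitting against DMSO as baseline.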

Read-out in assay [6]: Matrix Metallopeptidase 1 (MMP1), MMP1 (gene 4312)
Description: BSK_BE3C_MMP1: BioMAP Diversity Plus: BE3C Assay for Matrix Metallopeptidase 1 (MMP1) Biomarker Activity (AID 2283024). The settings on record: primary human bronchial epithelial cells; actives raise or lower the signal. Summed up:
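Primary human bronchial epithelial cells were dosed with test chemicals, and MMP1 levels were measured by ELISA 24 h later. Data were fitted bidirectionally against DMSO as the negative control and activity baseline.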

Assay [7] is described as follows: BSK_3C_Vis: BioMAP Diversity Plus: 3C Assay for Morphology Visualization (AID 2283025).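 Note: fitted both ways so gain or loss versus DMSO counts.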 The settings on record: primary human endothelial cells (HUVEC). Summed up: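 Human umbilical vein endothelial cells in the 3C system were imaged by light microscopy 24 h after chemical dosing to record cell morphology. Activity was fitted bidirectionally against DMSO as negative control and baseline; the endpoint serves as a background control.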

Read-out in assay [8]: Pselectin, SELP (gene 6403)
Description: BSK_4H_Pselectin: BioMAP Diversity Plus: 4H Assay for Pselectin Biomarker Activity (AID 2283026). The note with it: primary human endothelial cells (HUVEC); actives raise or lower the signal. In short, it runs like this:
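Primary human umbilical vein endothelial cells were exposed to test chemical for 24 h, then cell-surface P-selectin was quantified by ELISA. Activity was fitted bidirectionally against DMSO as negative control and baseline.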

Assay [9] in a line: BSK_BE3C_SRB: Viability Assessment in the BioMAP Diversity Plus: BE3C Assay (AID 2283028).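 For AC50: fitted both ways so AC50 may mark signal gain or loss versus DMSO.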 The settings on record: primary human bronchial epithelial cells. Summed up: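 Human primary bronchial epithelial cells were exposed to test chemicals for 24 h. Total protein in parallel cultures was then measured by staining with 0.1% sulforhodamine B after 10% TCA fixation, with absorbance read at 560 nm. Activity was fitted bidirectionally against DMSO.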

Read-out in assay [10]: Thrombomodulin, THBD (gene 7056)
Kind of assay: BSK_3C_Thrombomodulin: BioMAP Diversity Plus: 3C Assay for Thrombomodulin Biomarker Activity (AID 2283029). The settings on record: primary human endothelial cells (HUVEC); actives raise or lower the signal. In short, it runs like this: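 Primary human umbilical vein endothelial cells (3C system) were exposed to chemical for 24 h, then thrombomodulin levels were measured by ELISA. Activity was fitted bidirectionally against the DMSO negative control as baseline.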

Read-out in assay [11]: Urokinase-type plasminogen activator receptor (uPAR), PLAUR (gene 5329)
Kind of assay: BSK_4H_uPAR: BioMAP Diversity Plus: 4H Assay for Urokinase-type plasminogen activator receptor (uPAR) Biomarker Activity (AID 2283030). The settings on record: primary human endothelial cells (HUVEC); actives raise or lower the signal. In short, it runs like this: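 Primary human umbilical vein endothelial cells were exposed to chemical for 24 h before cell-surface uPAR was quantified by ELISA. Activity was fitted bidirectionally against the DMSO negative control baseline.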

Assay [12] addresses human Retinoid X Receptor beta (RXRb), RXRB (gene 6257) (UniProt P28702). Kind of assay: ATG_RXRb_TRANS: Attagene TRANS-FACTORIAL HepG2 Assay for human Retinoid X Receptor beta (RXRb) (AID 2283013; active = hit-call score of the fitted dose curve at least 0.9, where 1 is the maximum). Summed up:
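HepG2 cells transiently transfected with multiplexed reporter units driven by GAL4-UAS and exogenous chimeric NR-Gal4 proteins; treated 24 h. Reporter mRNA measured by RT-PCR, 6-FAM labelling and capillary electrophoresis; gain-of-signal fitted versus DMSO baseline.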

Read-out in assay [13]: Monocyte Chemoattractant Protein-1 (MCP1), CCL2 (gene 6347)
Kind of assay: BSK_4H_MCP1: BioMAP Diversity Plus: 4H Assay for Monocyte Chemoattractant Protein-1 (MCP1) Biomarker Activity (AID 2283018). The settings on record: primary human endothelial cells (HUVEC); actives raise or lower the signal. Summed up:
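Human umbilical vein endothelial cells (4H system) dosed with chemical; MCP-1 measured by ELISA 24 h after dosing. Bidirectional curve fitting against DMSO negative control as baseline; parallel SRB total-protein staining tracks overt cytotoxicity.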

The target of assay [14] is human Vitamin D Receptor (VDR), VDR (gene 7421) (UniProt P11473). Kind of assay: ATG_VDR_TRANS: Attagene TRANS-FACTORIAL HepG2 Assay for human Vitamin D Receptor (VDR) (AID 2283022; active = hit-call score of the fitted dose curve at least 0.9, where 1 is the maximum). Summed up:
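HepG2 cells were transiently transfected with multiple GAL4-UAS reporter units, so signal reflects exogenous chimeric receptor-Gal4 activity. After 24 h compound exposure, reporter mRNA was measured by RT-PCR, fluorescent labelling and capillary electrophoresis, fitted for gain of signal versus DMSO.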

The nature of assay [15]: BSK_4H_SRB: Viability Assessment in the BioMAP Diversity Plus: 4H Assay (AID 2283027).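 Note: cells exposed to compound for 24 h before staining.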 The note with it: primary human endothelial cells (HUVEC). Summed up: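 Human umbilical vein endothelial cells were dosed with chemical and, after 24 h, fixed with 10% TCA, stained with 0.1% sulforhodamine B, and read at 560 nm to give total protein as a cytotoxicity measure. Bidirectional fitting relative to DMSO control.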

Assay [16] deals with human Thyroid Receptor alpha (THRa1), THRA (gene 7067) (UniProt P10827). Kind of assay: ATG_THRa1_TRANS: Attagene TRANS-FACTORIAL HepG2 Assay for human Thyroid Receptor alpha (THRa1) (AID 2283014; active = hit-call score of the fitted dose curve at least 0.9, where 1 is the maximum). Summed up:
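HepG2 cells transiently transfected with multiplexed GAL4-UAS reporter units for exogenous chimeric THRa1-Gal4; reporter mRNA measured 24 h after dosing by RT-PCR, 6-FAM labelling, HpaI digestion and capillary electrophoresis. Gain-of-signal fitted versus DMSO baseline.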

Read-out in assay [17]: Monocyte Chemoattractant Protein-1 (MCP1), CCL2 (gene 6347)
Description: BSK_3C_MCP1: BioMAP Diversity Plus: 3C Assay for Monocyte Chemoattractant Protein-1 (MCP1) Biomarker Activity (AID 2283017). The settings on record: primary human endothelial cells (HUVEC); actives raise or lower the signal. In short, it runs like this:
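Primary human umbilical vein endothelial cells (3C system) were exposed to test chemical for 24 h, after which MCP-1 was quantified by ELISA. Activity was fitted bidirectionally against DMSO as negative control and baseline.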

Read-out in assay [18]: Interleukin-8 (IL8), CXCL8 (gene 3576)
Kind of assay: BSK_3C_IL8: BioMAP Diversity Plus: 3C Assay for Interleukin-8 (IL8) Biomarker Activity (AID 2283020). The note with it: primary human endothelial cells (HUVEC); actives raise or lower the signal. In short, it runs like this: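 Primary human umbilical vein endothelial cells (3C system) were exposed to test chemical for 24 h, then IL-8 was quantified by ELISA. Responses were fitted bidirectionally against DMSO vehicle as baseline.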

Read-out in assay [19]: Vascular endothelial growth factor receptor 2 (Homo sapiens) (UniProt P35968)
Kind of assay: BSK_4H_VEGFRII: BioMAP Diversity Plus: 4H Assay for Vascular endothelial growth factor receptor 2 (VEGFR2) Biomarker Activity (AID 2283031). The note with it: primary human endothelial cells (HUVEC); actives raise or lower the signal. Summed up:
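Primary human umbilical vein endothelial cells in the BioMAP 4H system were dosed with test chemical, and 24 h later VEGFRII was measured by ELISA. Activity was fitted bidirectionally against DMSO as negative control and baseline.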

The values that follow come from PubChem BioAssay (EPA / NIEHS).

One may read the AC50 as the concentration giving half of the maximal activity seen.

Results filed as inconclusive are left out. Calls of active or inactive are those of the source. Rule for the calls, unless noted: active = hit-call score of the fitted dose curve at least 0.9, where 1 is the maximum; inactive = score below 0.9.

Sequence of human Vitamin D Receptor (VDR), VDR (gene 7421) (P11473 whole entry, looked up, the tested form may be a part): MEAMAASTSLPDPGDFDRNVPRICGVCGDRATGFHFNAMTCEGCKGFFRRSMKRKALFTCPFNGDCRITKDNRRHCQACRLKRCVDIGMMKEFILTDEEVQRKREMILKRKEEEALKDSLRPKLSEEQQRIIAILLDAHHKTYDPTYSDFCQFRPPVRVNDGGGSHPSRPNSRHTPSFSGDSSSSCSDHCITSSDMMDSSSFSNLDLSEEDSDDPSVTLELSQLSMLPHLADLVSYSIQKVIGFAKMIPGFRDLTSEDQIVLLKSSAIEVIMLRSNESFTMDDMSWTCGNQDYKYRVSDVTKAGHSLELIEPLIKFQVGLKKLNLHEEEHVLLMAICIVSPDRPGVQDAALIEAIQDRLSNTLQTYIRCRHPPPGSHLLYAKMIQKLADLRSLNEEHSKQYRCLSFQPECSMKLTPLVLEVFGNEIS
Sequence of E-selectin (Homo sapiens) (P16581 whole entry, looked up): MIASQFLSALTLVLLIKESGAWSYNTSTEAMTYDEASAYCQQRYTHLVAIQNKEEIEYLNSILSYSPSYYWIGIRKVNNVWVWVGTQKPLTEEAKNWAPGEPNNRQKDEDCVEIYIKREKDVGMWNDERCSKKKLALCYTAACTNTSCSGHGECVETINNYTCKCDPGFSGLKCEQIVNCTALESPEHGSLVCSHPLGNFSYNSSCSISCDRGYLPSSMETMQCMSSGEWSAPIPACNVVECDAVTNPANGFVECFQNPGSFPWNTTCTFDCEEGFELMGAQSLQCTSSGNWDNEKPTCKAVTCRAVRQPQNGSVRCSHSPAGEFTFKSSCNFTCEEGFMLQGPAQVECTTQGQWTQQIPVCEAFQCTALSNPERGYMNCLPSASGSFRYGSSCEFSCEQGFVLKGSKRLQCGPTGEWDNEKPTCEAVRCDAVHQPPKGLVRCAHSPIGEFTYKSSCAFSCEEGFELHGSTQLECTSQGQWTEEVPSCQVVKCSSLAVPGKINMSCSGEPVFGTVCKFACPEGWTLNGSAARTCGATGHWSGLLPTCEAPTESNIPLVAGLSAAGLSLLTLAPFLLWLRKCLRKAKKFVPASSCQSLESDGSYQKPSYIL
Sequence of human Retinoid X Receptor beta (RXRb), RXRB (gene 6257) (P28702 whole entry, looked up, the tested form may be a part): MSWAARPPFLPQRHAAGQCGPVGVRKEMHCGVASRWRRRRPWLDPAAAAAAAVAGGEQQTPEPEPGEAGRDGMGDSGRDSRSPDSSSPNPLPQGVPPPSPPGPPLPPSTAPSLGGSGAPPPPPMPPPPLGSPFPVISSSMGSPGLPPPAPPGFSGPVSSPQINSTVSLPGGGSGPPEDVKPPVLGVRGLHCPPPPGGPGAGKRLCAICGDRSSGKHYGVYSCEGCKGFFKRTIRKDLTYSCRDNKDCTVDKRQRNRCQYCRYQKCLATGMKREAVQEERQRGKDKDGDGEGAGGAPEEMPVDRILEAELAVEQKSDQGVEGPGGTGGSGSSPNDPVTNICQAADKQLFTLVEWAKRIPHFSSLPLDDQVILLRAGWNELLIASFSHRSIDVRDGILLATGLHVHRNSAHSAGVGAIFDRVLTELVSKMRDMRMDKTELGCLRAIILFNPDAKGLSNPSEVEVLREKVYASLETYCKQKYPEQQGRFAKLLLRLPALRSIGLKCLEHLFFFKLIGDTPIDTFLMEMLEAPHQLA
Sequence of human Thyroid Receptor alpha (THRa1), THRA (gene 7067) (P10827 whole entry, looked up, the tested form may be a part): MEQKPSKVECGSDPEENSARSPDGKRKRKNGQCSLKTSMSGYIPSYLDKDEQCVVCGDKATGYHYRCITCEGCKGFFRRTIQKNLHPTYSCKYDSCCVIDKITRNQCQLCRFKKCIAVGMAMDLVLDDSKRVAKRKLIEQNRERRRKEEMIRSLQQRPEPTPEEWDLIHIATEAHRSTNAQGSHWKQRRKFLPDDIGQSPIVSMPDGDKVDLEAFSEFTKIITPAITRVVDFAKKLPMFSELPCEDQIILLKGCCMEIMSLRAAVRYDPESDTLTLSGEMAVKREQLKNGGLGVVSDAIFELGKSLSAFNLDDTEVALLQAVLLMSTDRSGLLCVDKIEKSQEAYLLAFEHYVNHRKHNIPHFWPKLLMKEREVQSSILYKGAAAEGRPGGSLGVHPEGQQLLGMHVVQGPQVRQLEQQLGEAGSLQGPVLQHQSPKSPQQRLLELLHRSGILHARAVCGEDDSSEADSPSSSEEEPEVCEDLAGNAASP

For the compound `Cc1ccc(O)cc1`, the result in assay [1], in assay [2], in assay [3], in assay [4], in [5] and in assay [6] was inactive. Also, the outcome in assay [7], in assay [8], in [9], in assay [10] and in assay [11] was inactive.
For `Clc1nc(Cl)c(Cl)c(Cl)c1Cl`, the compound was called inactive in [12], in [1], in assay [13], in [4], in assay [14] and in assay [5]. For the same compound, the outcome in assay [6], in [15], in assay [9], in [10] and in assay [11] was inactive. The AC50 in assay [2] is 29.2 µM (active); in assay [3], 31.2 µM (active); in assay [7] it was 37.5 µM (active); in [8], 30.2 µM (active).
In the case of `CCCCC(CC)COC(=O)c1ccc(C(=O)OCC(CC)CCCC)cc1` (configuration not stated), the AC50 in assay [12] was 49.7 µM (active). The compound was called inactive in assay [16], in assay [1], in assay [2], in assay [3], in assay [4] and in assay [5]. Besides, the result in [8], in assay [9], in [10] and in [11] was inactive.
As for `Cc1ccc(C)c(O)c1`, the outcome in assay [1], in [2], in assay [17], in assay [3], in [18] and in assay [4] was inactive. In addition, the compound was called inactive in [14], in [5], in assay [6], in assay [8], in [15] and in [9]. Besides, the result in assay [10] and in assay [11] was inactive.
Regarding `CC(C)(O)c1coc(S(=O)(=O)NC(=O)Nc2c3c(cc4c2CCC4)CCC3)c1`, the compound was classed as inactive in assay [12], in assay [16], in assay [1], in [2], in assay [17] and in [13]. Moreover, the result in assay [3], in [18], in assay [4], in assay [14], in assay [5] and in assay [6] was inactive. Moreover, the result in assay [7], in [8], in assay [9], in assay [10], in assay [11] and in [19] was inactive.
Regarding `CC1(C)C(=O)N(Br)C(=O)N1Br`, the result in assay [12], in [1], in [2], in assay [13], in assay [3] and in [18] was inactive. Besides, the result in assay [4], in [14], in [5], in [6], in [7] and in assay [8] was inactive. Besides, the result in [15], in assay [9], in assay [10], in assay [11] and in assay [19] was inactive.
As for `CCCCCCc1ccc(O)cc1O`, the AC50 was 24.2 µM (active) in assay [12]; 30.8 µM (active) in assay [1]; 33 µM (active) in assay [2]; 32.5 µM (active) in assay [17]; 16.2 µM (active) in assay [13]; 39 µM (active) in [3]. Besides, the AC50 was 32.4 µM (active) in assay [18]; 3.97 µM (active) in assay [4]; 34.9 µM (active) in assay [5]; 32.3 µM (active) in assay [8]; 35.5 µM (active) in [9]; 36.6 µM (active) in assay [11]. Also, the compound was classed as inactive in [14], in assay [6], in assay [10] and in [19].
